From PubChem
mHTT CaM bind: disrupts binding of mutant huntingtin to calmodulin | 3.6% of 190,000 active | inhibition, % at 15 µM | AlphaScreen His-mHTT/GST-CaM binding, luminescence | P42858;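 also: 0% = both proteins with DMSO and 100% = one protein alone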
Target sequence (P42858 whole entry, looked up, stated change not applied): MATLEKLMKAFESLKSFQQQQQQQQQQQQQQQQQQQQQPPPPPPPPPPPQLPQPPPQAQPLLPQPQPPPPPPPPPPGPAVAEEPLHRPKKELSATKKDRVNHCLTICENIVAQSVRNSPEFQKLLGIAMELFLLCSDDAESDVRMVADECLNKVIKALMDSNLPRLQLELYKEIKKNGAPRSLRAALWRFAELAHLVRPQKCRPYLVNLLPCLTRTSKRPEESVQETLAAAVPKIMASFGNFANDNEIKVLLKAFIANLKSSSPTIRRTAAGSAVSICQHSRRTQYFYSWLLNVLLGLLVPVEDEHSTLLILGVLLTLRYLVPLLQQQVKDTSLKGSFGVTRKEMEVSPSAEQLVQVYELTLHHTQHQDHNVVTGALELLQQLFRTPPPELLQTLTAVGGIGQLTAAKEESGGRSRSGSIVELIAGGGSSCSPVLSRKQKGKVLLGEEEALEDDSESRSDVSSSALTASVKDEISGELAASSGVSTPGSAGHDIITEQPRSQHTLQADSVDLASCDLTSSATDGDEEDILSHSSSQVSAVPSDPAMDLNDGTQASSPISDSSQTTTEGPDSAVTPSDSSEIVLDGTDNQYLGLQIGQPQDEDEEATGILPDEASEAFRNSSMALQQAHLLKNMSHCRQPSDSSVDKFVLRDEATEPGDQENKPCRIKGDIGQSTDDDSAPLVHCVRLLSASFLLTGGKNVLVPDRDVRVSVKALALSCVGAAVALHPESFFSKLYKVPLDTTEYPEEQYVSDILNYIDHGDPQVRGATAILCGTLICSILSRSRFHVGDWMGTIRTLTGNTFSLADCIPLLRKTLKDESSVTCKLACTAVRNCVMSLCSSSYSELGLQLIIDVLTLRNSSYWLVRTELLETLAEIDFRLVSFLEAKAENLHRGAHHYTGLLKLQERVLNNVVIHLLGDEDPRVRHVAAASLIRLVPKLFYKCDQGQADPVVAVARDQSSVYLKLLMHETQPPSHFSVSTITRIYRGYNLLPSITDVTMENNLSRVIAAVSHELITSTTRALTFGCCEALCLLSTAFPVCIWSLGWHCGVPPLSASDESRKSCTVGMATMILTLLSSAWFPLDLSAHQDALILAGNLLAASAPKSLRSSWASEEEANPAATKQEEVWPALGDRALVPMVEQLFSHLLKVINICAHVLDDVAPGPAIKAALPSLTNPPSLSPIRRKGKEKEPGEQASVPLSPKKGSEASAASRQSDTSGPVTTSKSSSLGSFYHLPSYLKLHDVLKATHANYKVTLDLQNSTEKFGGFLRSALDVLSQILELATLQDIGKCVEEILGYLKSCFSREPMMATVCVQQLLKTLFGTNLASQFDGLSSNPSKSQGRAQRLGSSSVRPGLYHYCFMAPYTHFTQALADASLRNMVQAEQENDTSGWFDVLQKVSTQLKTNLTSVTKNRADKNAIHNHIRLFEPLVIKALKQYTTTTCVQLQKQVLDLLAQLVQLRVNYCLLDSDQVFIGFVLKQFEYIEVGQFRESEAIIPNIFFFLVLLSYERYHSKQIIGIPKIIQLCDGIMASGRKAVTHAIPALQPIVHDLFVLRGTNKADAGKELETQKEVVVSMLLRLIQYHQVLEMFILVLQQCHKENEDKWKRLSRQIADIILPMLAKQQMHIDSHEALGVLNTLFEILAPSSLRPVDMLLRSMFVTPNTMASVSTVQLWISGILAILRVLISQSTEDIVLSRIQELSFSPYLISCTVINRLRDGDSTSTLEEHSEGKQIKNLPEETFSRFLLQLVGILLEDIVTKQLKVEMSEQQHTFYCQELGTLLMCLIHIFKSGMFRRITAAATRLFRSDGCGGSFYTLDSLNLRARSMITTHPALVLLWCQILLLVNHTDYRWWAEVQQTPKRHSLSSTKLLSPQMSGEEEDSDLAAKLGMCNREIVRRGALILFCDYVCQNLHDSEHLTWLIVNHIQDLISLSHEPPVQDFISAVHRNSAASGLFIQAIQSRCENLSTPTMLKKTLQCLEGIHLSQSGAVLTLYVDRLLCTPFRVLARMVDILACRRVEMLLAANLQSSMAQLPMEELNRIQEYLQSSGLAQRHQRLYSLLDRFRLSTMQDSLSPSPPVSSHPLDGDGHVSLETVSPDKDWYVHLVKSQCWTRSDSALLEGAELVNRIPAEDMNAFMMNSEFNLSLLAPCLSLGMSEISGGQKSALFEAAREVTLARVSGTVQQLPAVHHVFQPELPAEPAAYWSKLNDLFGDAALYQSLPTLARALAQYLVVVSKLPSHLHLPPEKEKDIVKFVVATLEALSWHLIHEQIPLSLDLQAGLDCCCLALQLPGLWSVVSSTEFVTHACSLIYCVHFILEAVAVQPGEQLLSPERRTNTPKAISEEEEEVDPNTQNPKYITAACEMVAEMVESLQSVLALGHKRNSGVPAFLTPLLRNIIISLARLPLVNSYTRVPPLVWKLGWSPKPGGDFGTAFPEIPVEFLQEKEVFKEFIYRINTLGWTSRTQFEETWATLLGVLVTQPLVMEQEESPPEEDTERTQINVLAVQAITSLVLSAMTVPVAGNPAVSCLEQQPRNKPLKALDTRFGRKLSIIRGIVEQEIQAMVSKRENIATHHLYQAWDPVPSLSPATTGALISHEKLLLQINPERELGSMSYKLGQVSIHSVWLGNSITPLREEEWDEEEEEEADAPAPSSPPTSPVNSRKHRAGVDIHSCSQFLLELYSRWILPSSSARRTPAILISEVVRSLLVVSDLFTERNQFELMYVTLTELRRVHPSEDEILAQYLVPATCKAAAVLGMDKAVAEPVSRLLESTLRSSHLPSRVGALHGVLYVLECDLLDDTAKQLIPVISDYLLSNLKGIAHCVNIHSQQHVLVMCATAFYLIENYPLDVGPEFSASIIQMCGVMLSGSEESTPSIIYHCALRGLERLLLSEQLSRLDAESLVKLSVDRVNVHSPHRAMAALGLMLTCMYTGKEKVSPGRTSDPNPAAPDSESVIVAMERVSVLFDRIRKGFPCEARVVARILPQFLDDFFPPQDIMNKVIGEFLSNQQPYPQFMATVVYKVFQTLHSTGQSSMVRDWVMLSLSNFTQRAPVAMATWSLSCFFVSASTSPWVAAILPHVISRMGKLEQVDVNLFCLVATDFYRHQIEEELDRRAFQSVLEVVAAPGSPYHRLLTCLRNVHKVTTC
Pf apPOL block: Pf-apPOL DNA polymerase inhibition | Recombinant Pf-apPOL, molecular beacon fluorescence, 1.5 h | inhibition, % at 10 µM | 0.25% of 210,000 active | AID 1794808
* marks the source's active call; other numbers are inactive results; . = no result shown; + = active, no number; ! = not active in a repeat. Shown are actives, neighbours in structure and some others; about 3.6% of the full set was active somewhere. Rule as the data show it: active = inhibition above about 50%; inactive = the rest.

SMILES	mHTT CaM bind	Pf apPOL block
CCOc1ccccc1C1CC(c2ccc(Cl)c(Cl)c2)Nc2nc(N)nn21 (stereo not drawn)	100*	-3
CN(CC(=O)N1CCCCCC1)S(=O)(=O)c1ccc2[nH]c3c(c2c1)CCCC3	14	-7
CC(C)c1ccc(/C=C2\C(=O)Nc3ccc(Br)cc32)cc1	19	0
O=c1ccc(-c2ccc(F)cc2)nn1CCc1nc(-c2ccccc2Cl)no1	-6	-5
O=S(=O)(c1cccs1)n1cnc2ccccc21	-2	-13
CC(=O)Nc1ccc(Nc2ncc([N+](=O)[O-])cc2[N+](=O)[O-])cc1	8	7
COc1cc(/C=C(\C#N)c2nc(-c3ccc(Cl)cc3)cs2)ccc1O	4	-7
COc1ccc(OC)c(CNC(=O)C2CCCN(c3nccc4sccc34)C2)c1 (stereo not drawn)	23	0
N#CC1=C(N)C(C#N)(C#N)C(c2ccc(Cl)c(Cl)c2)C2CCCC=C12 (stereo not drawn)	100*	6
O=S(=O)(C1CC1)N1CCCC2(C1)Nc1ccccc1NC2=NCc1ccccc1 (stereo not drawn)	62*	-5
COc1ccc(NC(=O)C2CC(c3ccc(F)cc3)=NO2)cc1OC (stereo not drawn)	-5	0
COc1ccccc1N1COc2ccc(F)cc2C1	47	5
CCCCC1(C)OC(=O)C(=Cc2ccc(N(CC)CC)cc2)C(=O)O1 (stereo not drawn)	3	4
CCC(=O)N1CCC(c2nc(C)ccc2C(=O)Nc2cccc(C)c2)CC1	12	-8
CCCc1ccc(OCC(O)CN2CCCC2)cc1 (stereo not drawn)	-3	-1
COC(=O)C1CN(CCc2ccccc2)CCS(=O)(=O)N1Cc1ccccc1 (stereo not drawn)	12	-3
O=C(CN1C(=O)S/C(=C\c2ccc(N3CCOCC3)o2)C1=O)Nc1ccc(F)cc1	44	-1
Cc1ccc2nc3c(cc(C(=O)NCc4ccco4)c(=N)n3Cc3ccco3)c(=O)n2c1	66*	-5
O=C(O)c1cc(Cl)c(Cl)cc1C(=O)Nc1cccnc1	-5	55*
Oc1ccc(C=Nc2ccc(-c3ccccc3)cc2)cc1	5	-20
O=C(NC1CC1)c1cccc(OCC2CCCN(C(=O)CC3CCCCC3)C2)c1 (stereo not drawn)	1	-7
O=C(c1ccccc1)C1CN(Cc2ccccc2)CCC1(O)c1ccccc1 (stereo not drawn)	70*	-1
CCOc1ccc(-n2c(SC(CC)C(=O)NCCOC)nc3n[nH]c(C)c3c2=N)cc1 (stereo not drawn)	36	-4
COc1cccc(C2CC(c3cccc(NS(C)(=O)=O)c3)=NN2C(=O)C(C)(C)C)c1O (stereo not drawn)	2	-6
COc1ccc(C(NC(=O)c2ccccc2)c2ccc3cccnc3c2O)cc1 (stereo not drawn)	100*	3
SMILES	mHTT CaM bind	Pf apPOL block
CN(CC(=O)N1N=C(c2cccs2)CC1c1ccc(F)cc1)C(=O)C1CCC1 (stereo not drawn)	14	-1
COc1cc(OC)cc(C(=O)Nc2cccc(Cl)c2)c1	-24	-7
O=C(Nc1ccccc1F)C1CCN(c2ncnc3c2nc2n3CCCCC2)CC1	5	96*
Cc1ccc(/C=C2\SC(c3ccccc3)=NC2=O)o1	56*	-6
NS(=O)(=O)c1ccc(NC(NC(=O)c2ccc([N+](=O)[O-])cc2)C(Cl)(Cl)Cl)cc1 (stereo not drawn)	15	-10
COc1cccc(S(=O)(=O)N2CC3CC2CC3NC(=O)c2ccccc2)c1 (stereo not drawn)	4	-2
Nc1nc(-c2ccccc2)cc(=S)s1	51*	.
O=C(c1cc2ccccc2o1)N1CCN(c2ccc(C(F)(F)F)cc2[N+](=O)[O-])CC1	47	17
CS(=O)(=O)N1CCCc2ccc(NC(=O)C3CC(=O)N(c4ccc(Cl)cc4)C3)cc21 (stereo not drawn)	4	-11
Oc1ccc(/C=N/Nc2nccnc2Cl)c(O)c1	+	.
CSC1=C(C#N)C(c2ccc(O)cc2)CC(=O)N1 (stereo not drawn)	-3	1
O=C1C2C3C=CC(C4CC34)C2C(=O)N1Cc1ccc(F)cc1 (stereo not drawn)	-5	2
CC(=O)Nc1ccc(C(=O)NCc2cccc(Cl)c2)c(N2CCOCC2)c1	9	-2
O=C(c1ccccc1)N1CCN(Cc2noc(-c3cccc(F)c3)n2)CC1	-5	-3
Cc1ccccc1C(=O)N1CCC(C(=O)N(Cc2ccccc2)Cc2ccccc2)CC1	17	-2
CCc1ccc(-c2csc(Nc3cccc(OC)c3)n2)cc1	67*	2
C#CCOc1c(Br)cc(/C=C2\C(=O)ON=C2C)cc1OCC	24	12
O=C(N1CCC(c2nc(C3CC3)n[nH]2)CC1)C1(c2ccccc2)CC1	-7	8
Cc1cc2c(c(=O)[nH]1)C(=O)O/C2=C\c1ccc(C)o1	69*	-3
COc1ccc(C=Nc2ccc3c(c2)nc(C)n3C)cc1	6	69*
COc1ccc(-c2csc(Nc3cccc(O)c3)n2)cc1	89*	-5
Cc1c(Cl)c(=O)[nH]c2ccccc12	.	-8
CC1CCN(C(=O)COc2ccc(C(C)C)cc2)CC1	-10	0
Cc1ccc(Cl)cc1N1CCN(c2ncnc3c2nc2n3CCCCC2)CC1	99*	-5
C=CCSc1nc2nc3c(cc2c(=O)n1-c1ccccc1)COC(C)(C)C3	5	-10
SMILES	mHTT CaM bind	Pf apPOL block
O=C(c1ccc(F)cc1F)N1CCC(n2nc(-c3ccsc3)ccc2=O)CC1	100*	-5
O=C(NCc1ccc(Cl)cc1)NCC(O)c1cccs1 (stereo not drawn)	-10	0
COc1cc(OC)c(NC(=O)C2CCCN(c3nccc4sccc34)C2)cc1Cl (stereo not drawn)	45	-5
O=C(CCc1ccccc1)Nc1cccn2ncnc12	-4	2
Oc1c(Cl)cc(Cl)cc1C=Nc1c(-c2ccco2)nc2ccccn12	64*	-2
N#Cc1c(NC(=O)COc2ccc(F)cc2)sc2c1CCN(Cc1ccccc1)C2	25	-2
CC1CCc2cc(F)cc3c(O)c(C(=O)NCCCN4CCOCC4)c(=O)n1c23 (stereo not drawn)	27	-80
O=C(Nc1ccc(Cl)cc1)/C(=C1\Nc2ccc([N+](=O)[O-])cc2N1)[N+](=O)[O-]	5	1
Cc1ccc(Cl)cc1NC(=O)Cn1[nH]c2c(cnc3ccc(F)cc32)c1=O	21	-2
O=C(CN(Cc1ccc(Cl)cc1)S(=O)(=O)c1ccccc1)NC1CCCC1	-11	3
O=C(NC1CCCC1)c1ccc(-c2cccs2)nc1	-4	-1
COc1ccc(CN2CCN(c3ccccc3F)CC2)cc1OCc1ccccc1	10	-2
Cc1ccc(NC(=O)CN(C)S(=O)(=O)c2ccc3[nH]c4c(c3c2)CCCC4)nc1	43	-2
Cc1ccc2nc(NC(=O)CSc3ccc4nnc(-c5ccccn5)n4n3)sc2c1	80*	5
Cc1ccc(-c2csc(=Nc3ccccc3)n2CCCO)cc1	53*	-3
CC(C)C1C(=O)N(Cc2cn(CCC3OCCCO3)nn2)CCS(=O)(=O)N1Cc1ccc(-c2ccc(F)nc2)cc1 (stereo not drawn)	42	-1
Cc1cccc(C2=NN(c3ccccc3)[C@H](CO)[C@H]2c2ccc(F)cc2)c1	81*	-7
CC1(C)OC(=O)C(=Cc2ccc(-c3ccc(Cl)c([N+](=O)[O-])c3)o2)C(=O)O1	10	1
